Laboratory results as given in PubChem BioAssay.
Results with a measured potency or affinity are listed apart. Records with an inconclusive call do not appear. Active and inactive are the calls of the source. No rule for the calls is given here.

Test: non-specific cell cytotoxicity, dose response, cytotoxicity control for PAX8 inhibitor project, plate reader, dry powder samples (AID 743021)
Conditions: cell line, non-specific cytotoxicity counter-screen; series mostly up to 35 µM

Compound	outcome
COc1cc(OC)c2c(-c3cccc(-c4ccc(OC)c(F)c4)c3)cc(=O)oc2c1	inactive
C[C@@H]1CCCCO[C@@H](CN(C)Cc2ccc(C(F)(F)F)cc2)[C@@H](C)CN([C@@H](C)CO)C(=O)c2cc(NS(=O)(=O)c3ccc(F)cc3)ccc2O1	inactive
CC(=O)[C@@]1(O)Cc2c(O)c3c(c(O)c2[C@H](O[C@H]2C[C@H](N)[C@H](O)[C@H](C)O2)C1)C(=O)c1ccccc1C3=O	inactive
Cc1ccc(NC(=O)Cn2ncc(Cl)c(Cl)c2=O)cc1S(=O)(=O)N1CCCCC1	inactive
C[C@H](CO)N1C[C@H](C)[C@H](CN(C)S(=O)(=O)c2ccc(Cl)cc2)OCCCC[C@H](C)Oc2ccc(NS(=O)(=O)c3ccc(F)cc3)cc2C1=O	inactive
O=C(c1cc([N+](=O)[O-])ccc1N1CCOCC1)N1CCN(c2ccccc2)CC1	inactive
Cc1noc(C)c1S(=O)(=O)N(C)C[C@@H]1OCCCC[C@H](C)Oc2ccc(NS(=O)(=O)c3ccc(Cl)cc3)cc2C(=O)N([C@H](C)CO)C[C@@H]1C	inactive
CCN(CC)S(=O)(=O)c1cc(NC(=O)Cn2ncc(Cl)c(Cl)c2=O)ccc1C	inactive
OCCCNc1nccc(-c2cc(Nc3cccc(Cl)c3)ncn2)n1	inactive
Nc1nnnn1/N=C/C(Br)=C/c1ccccc1	inactive
COc1ccc(C2=NNC(=Nc3cc(S(=O)(=O)N(C)C)ccc3C)SC2)c(OC)c1	inactive
COc1ccc(NC(=O)c2c(Nc3ccccc3)sc(C(=O)c3ccc(F)cc3)c2N)cc1	inactive
C[C@@H]1CCCCO[C@H](CN(C)Cc2ccc(Cl)c(Cl)c2)[C@H](C)CN([C@@H](C)CO)C(=O)c2cc(NC(=O)Nc3ccccc3)ccc2O1	inactive
C[C@@H]1CCCCO[C@H](CN(C)Cc2ccc(C(F)(F)F)cc2)[C@H](C)CN([C@@H](C)CO)C(=O)c2cc(NS(=O)(=O)c3cccs3)ccc2O1	inactive
CCCNC(=O)Nc1ccc2c(c1)OC[C@H](C)N(Cc1ccc(-c3ccccn3)cc1)C[C@@H](C)[C@@H](OC)CN(C)C2=O	inactive
C[C@@H]1CN([C@H](C)CO)C(=O)c2cc(NC(=O)Nc3ccc(F)cc3)ccc2O[C@@H](C)CCCCO[C@@H]1CN(C)Cc1ccc2c(c1)OCO2	inactive

Compound	outcome
C[C@@H]1CN([C@H](C)CO)C(=O)Cc2cc(NC(=O)Nc3ccc(F)cc3)ccc2O[C@H]1CN(C)Cc1ccc(Cl)c(Cl)c1	inactive
C[C@@H]1CCCCO[C@@H](CN(C)Cc2ccc(C(F)(F)F)cc2)[C@@H](C)CN([C@@H](C)CO)C(=O)c2cc(NS(=O)(=O)c3ccccc3)ccc2O1	inactive
COc1ccc(/C=N/NC(=O)c2[nH]c3ccc(Br)cc3c2-c2ccccc2)cc1	inactive
O=C(C[C@H]1CC[C@H]2[C@@H](COC[C@@H](O)CN2Cc2ccc(Oc3ccccc3)cc2)O1)N1CCCCC1	inactive
C[C@@H]1CN([C@H](C)CO)S(=O)(=O)c2ccc(C#CC3CCCC3)cc2O[C@@H]1CN(C)C(=O)Cc1ccncc1	inactive
COc1ccc(-c2nc3c(c(SCC(=O)Nc4cccc(O)c4)n2)Cc2c(CO)cnc(C)c2O3)cc1	inactive
COc1ccc(NC(=O)Nc2ccc3c(c2)CC(=O)N([C@H](C)CO)C[C@@H](C)[C@@H](CN(C)Cc2ccc(Oc4ccccc4)cc2)O3)cc1	inactive
CCOc1ccc(C(CN2CCOCC2)C(C)=O)cc1OC (stereo unspecified)	inactive
CC1(Cc2ccc(OC(F)(F)F)cc2)C(=O)Nc2ccc(S(=O)(=O)NC3CCCCC3)cc21 (stereo unspecified)	inactive
C[C@@H]1CCCCO[C@@H](CN(C)C(=O)Nc2cccc3ccccc23)[C@H](C)CN([C@H](C)CO)C(=O)c2cc(NS(=O)(=O)c3ccccc3)ccc2O1	inactive
O=C(Nc1ccc(Cl)c(Cl)c1)N[C@@H]1CC[C@H](CCn2cc(C3CCCCC3)nn2)O[C@H]1CO	inactive
C[C@@H]1CCCCO[C@H](CN(C)Cc2ccc(C(F)(F)F)cc2)[C@H](C)CN([C@H](C)CO)C(=O)c2cc(NS(=O)(=O)c3cccs3)ccc2O1	inactive
O=C(Nc1cccc(Cl)c1)Nc1nnc(-c2ccncc2)s1	inactive
C[C@H](CO)N1C[C@H](C)[C@@H](CN(C)S(=O)(=O)c2ccc(Cl)cc2)OCCCC[C@H](C)Oc2ccc(NS(=O)(=O)c3ccc(Cl)cc3)cc2C1=O	inactive
Cc1nc(Nc2nc(CSc3nc4ccccc4[nH]3)cc(=O)[nH]2)nc2ccccc12	inactive
